MIN6 prolif-1 = inducers of beta-cell replication in MIN6 cells; MIN6 cells proliferation, ATPlite luminescence, 48 h; cells starved in 0.2% serum; 100% = growth in 10% serum; proliferation, % at 10 µM; hit rate 0.29% among 330,000; AID 2380;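 active = compounds whose signal lies at least 3.5 SD above the mean of all wells on their plate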
GRK2 inh = blocks RNA aptamer binding to human GRK2 | P25098 | bead flow cytometry, FAM-aptamer displacement from GRK2 | inhibition of aptamer binding, % at 10 µM | hit rate 0.59% among 330,000;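 active = inhibition of aptamer binding above 40%, roughly 3 SD of noise, on plates passing a quality check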;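 also: median bead fluorescence of bound FAM aptamer so fluorescent compounds give negative values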
NTR1 ag = NTR1 (human) agonism. P30989. NTR1-U2OS beta-arrestin-GFP spot imaging, agonist mode. activation, % at 20 µM. hit rate 0.17% among 330,000. AID 493036;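 active = activation at or above 40% of the spot to cytoplasm intensity ratio, with at least 20 cells analyzed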
Target sequence (P30989 whole entry, looked up): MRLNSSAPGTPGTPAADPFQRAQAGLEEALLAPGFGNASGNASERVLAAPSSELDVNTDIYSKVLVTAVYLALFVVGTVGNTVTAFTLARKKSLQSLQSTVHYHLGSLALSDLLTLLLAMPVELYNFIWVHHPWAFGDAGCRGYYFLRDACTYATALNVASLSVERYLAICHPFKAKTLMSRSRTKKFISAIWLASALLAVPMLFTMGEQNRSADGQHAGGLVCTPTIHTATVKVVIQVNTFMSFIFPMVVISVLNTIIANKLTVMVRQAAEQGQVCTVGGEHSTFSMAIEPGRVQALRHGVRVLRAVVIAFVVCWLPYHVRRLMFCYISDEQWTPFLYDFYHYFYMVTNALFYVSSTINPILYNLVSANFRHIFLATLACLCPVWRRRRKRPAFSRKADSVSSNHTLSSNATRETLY
Platelet DG rel = modulates dense granule release in human platelets; hit rate 0.22% among 300,000; human platelet-rich plasma, SFLLRN dense granule ATP release, luminescence; inhibition, %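 (compounds screened at 7.5 µM in platelet-rich plasma)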; AID 1663;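 active = mean replicate score, as percent of positive control, at or above 50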
MIN6 prolif-2 = MIN6 beta-cell replication induction, confirmed; proliferation increase, % at 50 µM; 920 tested, under 10 active; shares compounds with MIN6 prolif-1; MIN6 beta-cell proliferation, ATPlite luminescence, 48 h; cells kept in 0.2% serum; scaled between 0.2% and 10% serum;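 active = proliferation increase above 40% at any of the four tested concentrations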
Large screens that a line does not name were inactive (follow-up assays come after a bar, where shown). Hits are enriched below; roughly 1.2% of the tested compounds scored in any of these assays.

CN(CC(=O)Nc1ccc(N2CCOCC2)cc1)CC(=O)Nc1ccc(C(F)(F)F)cc1	none (no result: Platelet DG rel)
C=CCOc1ccc(-c2nc3c(c(=O)[nH]c(=O)n3CCC)n2CCCC)cc1	MIN6 prolif-1 0.0 | MIN6 prolif-2 inactive
CCCCNC(=O)Nc1nnc(C(C)(C)C)s1	MIN6 prolif-1 5.1 | MIN6 prolif-2 inactive
CCCCn1c(N)c(N(CCC)C(=O)C2CCCC2)c(=O)[nH]c1=O	none (no result: Platelet DG rel)
CC(C)Nc1nc(NC(C)(C)C)nc(Oc2ccc(=O)n(C)n2)n1	MIN6 prolif-1 7.4 | MIN6 prolif-2 inactive
CC(C)(O)c1[nH]c2cc(C(F)(F)F)ccc2c1C(C)(C)O	none
O=C(c1ccco1)N1CCN(c2ccc([N+](=O)[O-])c(N3CCOCC3)c2)CC1	MIN6 prolif-1 9.7 | MIN6 prolif-2 inactive
CCC(Cc1ccccc1)NC(=O)C1=C(C)C(=O)OC12CCC(C)CC2 (configuration not stated)	MIN6 prolif-1 7.7 | MIN6 prolif-2 inactive
O/N=C/c1cn(-c2ccccc2)nn1	MIN6 prolif-1 7.6 | MIN6 prolif-2 inactive
Cc1ccc(N2C(=O)[C@@H]3C(c4cccnc4)=NO[C@@H]3C2=O)c(C)c1	none
CCCCn1c(N)c(N(CC(C)C)C(=O)CC2OC(=O)c3ccccc32)c(=O)[nH]c1=O (configuration not stated)	none
COc1ccc(OC)c(NC(=O)CCn2cccc2)c1	MIN6 prolif-1 7.5 | MIN6 prolif-2 inactive
CC(C)Sc1nc2c(cnn2-c2ccccc2)c(=O)[nH]1	none
COc1cc(C(=O)NCc2ccc3c(c2)OCO3)c([N+](=O)[O-])cc1OC	none
Cc1cc(C(=O)Nc2ccc3c(c2)OCO3)no1	none
CCN1CCN(C(=O)Cn2ncc3ccsc3c2=O)CC1	MIN6 prolif-1 9.8 | MIN6 prolif-2 inactive
O=C(c1ccco1)N1CCCC(c2nc3c(nnn3Cc3c(Cl)cccc3Cl)c(=O)[nH]2)C1 (configuration not stated)	MIN6 prolif-1 8.4 | MIN6 prolif-2 inactive
COC(C(=O)Nc1ccnn1C1CCN(Cc2ccc(C)s2)CC1)c1ccccc1 (configuration not stated)	MIN6 prolif-1 9.2 | MIN6 prolif-2 inactive
COc1cc2c(cc1OC)CN(C(=O)c1sccc1C)CC2	MIN6 prolif-1 5.1 | MIN6 prolif-2 inactive
COc1ccc(C(=O)Nc2ccc(NC(=O)CSc3nnc(-c4ccncc4)n3C)cc2)cc1	none
O=C(CSc1n[nH]c(-c2ccco2)n1)Nc1ccccc1Cl	none
N#CC(C#N)=C1NC2(CCCCC2)Cc2ccccc21	MIN6 prolif-1 5.2 | MIN6 prolif-2 inactive
O=C(NCc1ccco1)C1CC(=O)N(c2ccc(O)cc2)C1 (configuration not stated)	MIN6 prolif-1 4.7 | MIN6 prolif-2 inactive
Cn1cc(C(=O)C(=O)N2CCc3ccccc32)c2ccccc21	none
CN(C)C(=O)CN1C(=O)C2CC=C(Cl)CC2C1=O (configuration not stated)	Platelet DG rel inconclusive
CCOc1ccc(S(=O)(=O)NCC(=O)OCc2nnc(-c3ccccc3)o2)cc1	none (no result: Platelet DG rel)
COc1ccc(NC(=S)N(Cc2ccc(C(=O)O)cc2)Cc2ccc(OC)c(OC)c2)cc1	MIN6 prolif-1 9.2 | MIN6 prolif-2 inactive
Cc1cc(Cl)ccc1NC(=S)N1CCN(Cc2ccc3c(c2)OCO3)CC1	none
O=C1[C@@H]2C(c3cccnc3)=NO[C@@H]2C(=O)N1c1ccc(Br)cc1	none
c1ccc(Cn2nnnc2CN2CCCC2)cc1	MIN6 prolif-1 4.8 | MIN6 prolif-2 inactive
COc1nc(NC(C)(C)C)nc(Oc2ccc(=O)n(C)n2)n1	none
Nc1ccc[n+](Cc2ccccn2)c1	MIN6 prolif-1 4.9 | MIN6 prolif-2 inactive
CC(C)Sc1nc2c(cnn2-c2ccc(Cl)cc2)c(=O)[nH]1	MIN6 prolif-1 11 | MIN6 prolif-2 inactive
Cc1ccc(S(=O)(=O)N(C)C)cc1NC(=O)COC(=O)Cc1n[nH]c(=O)c2ccccc12	none
CC(=O)O[C@H]1[C@H](O)[C@H](Oc2c(O)c(C)c3c4c2[C@@H](C)CC[C@@H]4[C@@H](C)C[C@H]3C=C(C)C)O[C@@H](C)[C@H]1O	none (no result: Platelet DG rel)
CC(=O)Nc1ccc(NC(=O)C(C)OC(=O)c2cccc(S(=O)(=O)N3CCCCCC3)c2)cc1 (configuration not stated)	MIN6 prolif-1 12 | MIN6 prolif-2 inactive
c1coc(CSc2ncnc3c2oc2ccccc23)c1	none
Cc1onc(-c2ccccc2)c1C(O)c1ccc(F)cc1 (configuration not stated)	MIN6 prolif-1 10 | MIN6 prolif-2 inactive
CCOc1ccc(/C=N/n2c(SC)nnc2-c2ccccc2)cc1OCC	MIN6 prolif-1 8.2 | MIN6 prolif-2 inactive
Fc1ccccc1NC(=S)N1CCN(Cc2ccc3c(c2)OCO3)CC1	MIN6 prolif-1 7.4 | MIN6 prolif-2 inactive
COc1ccc(-n2nc(C(=O)NCC(=O)NCCC3=CCCCC3)c3ccccc3c2=O)cc1	none
CC(C)c1ccccc1NC(=O)CSc1n[nH]c(=O)n1C1CC1	none (no result: Platelet DG rel)
Cc1ccc(N(CC(=O)NCc2ccc(F)cc2)S(=O)(=O)c2c(C)nn(C)c2C)cc1	none
CC(=O)Nc1nnc(SCC(=O)NCc2ccc3c(c2)OCO3)s1	MIN6 prolif-1 13 | MIN6 prolif-2 inactive
Cc1ccc(NC(=O)CN(C)C(=O)CNC(=O)c2cccs2)cc1	MIN6 prolif-1 12 | MIN6 prolif-2 inactive
O=C(C[C@@H]1C/C=C\C[C@H](Cc2ccc(F)cc2)C(=O)OCCNC1=O)NCCO	none (no result: Platelet DG rel)
OCCC1CN(CCCc2ccccc2)CCN1CCc1ccccc1 (configuration not stated)	none
CC(C)c1nnc(NC(=O)C2CCN(C(=O)Nc3ccccc3)CC2)s1	none
CC1=C(C(=O)NCc2ccc(Cl)cc2)C2(CCC(C)CC2)OC1=O (configuration not stated)	none
COc1ccc(CN(Cc2ccc(C(=O)O)cc2)C(=S)Nc2cccc(C)c2)cc1OC	none
CCOC(=O)c1c2n(c3ccc(O)cc13)CCC2	MIN6 prolif-1 9.1 | MIN6 prolif-2 inactive
COc1ccc(CNC(=O)c2ccccc2SCC(=O)N2CCCC2)cc1OC	none (no result: Platelet DG rel)
COc1ccccc1NC(=O)C1CCCN(c2nc(C)cc(C)n2)C1 (configuration not stated)	MIN6 prolif-1 7.5 | MIN6 prolif-2 inactive
Cc1ccccc1N=Nc1c(N)n[nH]c1N	MIN6 prolif-1 7.2 | MIN6 prolif-2 inactive
COc1ccc(OC)c(NC(=O)/C=C/c2ccc(S(=O)(=O)N3CCOCC3)cc2)c1	none (no result: GRK2 inh, Platelet DG rel)
c1ccc2c(c1)OCC(c1csc3ncnc(N4CCOCC4)c13)O2 (configuration not stated)	MIN6 prolif-1 5.3 | MIN6 prolif-2 inactive
Cc1cccc(NC(=O)c2ccc(C)c(S(=O)(=O)N3CCCCC3)c2)n1	none
O=C(CCNS(=O)(=O)c1ccc(Cl)cc1)N1CCC2(O)CCCCC2C1 (configuration not stated)	MIN6 prolif-1 5.6 | MIN6 prolif-2 inactive
Cn1c(CC(=O)Nc2ccccc2)cc2ccccc21	none
O=S(=O)(c1cccs1)N1CCC2(CC1)OCCN2S(=O)(=O)c1ccccc1	none (no result: Platelet DG rel)
CN1CCN(c2nc(-c3ccco3)cc(C(F)(F)F)n2)CC1	none
